Rows were chosen to be rich in hits. Some 1.9% of all compounds tested hit in one or more screens of this group.
ZTA DNA inh – ZTA (EBV) inhibition in EBNA-1 counter-screen; ZTA-DNA binding, fluorescence polarization; P03206; 0.15% of 320,000 active; inhibition, % at 11 µM; in the data active = inhibition above about 33%
Target sequence (P03206 whole entry, looked up): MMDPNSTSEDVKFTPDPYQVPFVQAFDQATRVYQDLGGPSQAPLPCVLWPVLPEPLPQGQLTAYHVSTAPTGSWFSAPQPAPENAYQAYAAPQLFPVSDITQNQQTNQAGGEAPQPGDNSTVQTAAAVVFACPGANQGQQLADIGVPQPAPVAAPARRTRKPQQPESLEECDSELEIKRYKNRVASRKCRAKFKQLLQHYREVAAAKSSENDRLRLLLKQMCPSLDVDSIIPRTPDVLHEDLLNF
EBNA-1 inh – EBNA-1 DNA-binding inhibitors, primary screen, biochemical, fluorescence polarization. inhibition, % at 14.8 µM. 0.34% of 300,000 active. AID 1950, 2009; in the data active = inhibition above about 28%
aDG glyco up – activators of alpha-DG glycosylation, primary screen, uHTS, Pro5-aDG cells, AlphaScreen; alpha-DG glycosylation AlphaScreen (IIH6); 0% Pro5, 100% B10-LARGE cell signal; activation, % at 10 µM; 0.22% of 360,000 active; AID 624168, 2012;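 active = activation of at least 8% versus controls, or a plate z-score of at least 8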;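 also: Pro5 are CHO cells carrying HIG-tagged alpha-DG that lacks glycosylation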
NCF1 inh – p47phox/p22phox peptide binding inhibitors, primary screen, biochemical, uHTS, NADPH oxidase regulatory subunit; AID 1274, 2008; 0.53% of 220,000 active; fluorescence polarization, 2 h; inhibition, % at 24.7 µM; Neutrophil cytosol factor 1 (Homo sapiens), P14598;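 active = inhibition above about 30%, limit read from the data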;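 also: 0% = p47phox with labelled peptide and 100% = labelled peptide alone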
Target sequence (P14598 whole entry, looked up): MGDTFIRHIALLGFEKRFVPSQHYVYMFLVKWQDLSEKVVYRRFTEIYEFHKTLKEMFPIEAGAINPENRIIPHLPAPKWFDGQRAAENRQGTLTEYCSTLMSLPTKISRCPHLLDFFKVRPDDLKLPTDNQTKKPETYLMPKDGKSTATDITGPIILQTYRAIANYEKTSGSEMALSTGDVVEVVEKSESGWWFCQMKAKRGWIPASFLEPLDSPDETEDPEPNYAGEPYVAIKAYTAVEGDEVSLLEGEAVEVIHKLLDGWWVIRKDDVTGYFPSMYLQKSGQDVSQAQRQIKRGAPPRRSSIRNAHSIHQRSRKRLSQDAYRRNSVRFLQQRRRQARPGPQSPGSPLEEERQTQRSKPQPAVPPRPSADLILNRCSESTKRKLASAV
NR1D1 modulator – modulators of Rev-erb alpha DNA binding, primary screen, biochemical, FITC-DNA, fluorescence polarization, uHTS; Nuclear receptor subfamily 1 group D member 1 (Homo sapiens), P20393; Rev-erbα–FITC-DNA binding, 90 min; activity, % at 10 µM; 0.79% of 370,000 active; AID 1259318, 2017;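 active = activity above about 14%, limit read from the data; passing the limit was not always enough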;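 also: 0% = DMSO wells with 35 nM protein and 100% = DMSO wells with 750 nM protein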
PG9 Ab binder – binders of HIV-1 gp120 antibody PG9, primary screen, biochemical, TR-FRET; HIV-1 gp120 / PG9 antibody interaction; TR-FRET gp120-PG9 antibody binding; inhibition, % at 6.7 µM; 0.43% of 360,000 active; AID 624416, 2012; in the data active = inhibition above about 8.5%
PG9 binder conf – binders of anti-gp120 antibody PG9, confirmation, biochemical, TR-FRET; inhibition, % at 6.7 µM; 90% of 1,500 active; shares compounds with PG9 Ab binder; AID 651571, 2012; TR-FRET PG9 antibody binding; in the data active = inhibition above about 9%
PGV04 counter – binders of control antibody PGV04, counter-screen for PG9 antibody binder project, biochemical, TR-FRET, distinct HIV envelope site. inhibition, % at 6.7 µM. shares compounds with PG9 Ab binder. TR-FRET PGV04 antibody-gp120 binding. 95% of 1,500 active; in the data active = inhibition above about 9.5%
Starred values were filed as active, the others as inactive; x = no result given.

SMILES | ZTA DNA inh | EBNA-1 inh | aDG glyco up | NCF1 inh | NR1D1 modulator | PG9 Ab binder | PG9 binder conf | PGV04 counter
COc1ccc(C(=O)NCCNc2nc3ccc(C)cc3cc2C#N)cc1 | -28.1 | -1.0 | 0.0 | x | -5.9 | 45.1* | 12.1* | 36.3*
O=S(=O)(c1ccccc1)N1CCN(c2cc(-c3ccccc3)nc3ncnn23)CC1 | -10.3 | 7.4 | 1.0 | -1.7 | 17.2 | -0.5 | x | x
Cc1ccc(-n2c(SCC(N)=O)nc3c(c2=O)C2(CCCC2)Cc2ccccc2-3)cc1 | -13.0 | -10.5 | 0.0 | -12.8 | -2.5 | 10.9* | 23.1* | 32.4*
Cc1ccc2c(Cl)c(C(=O)Nc3ccc4c(c3)OCO4)sc2c1 | 7.1 | 19.2 | -0.4 | -11.3 | 11.0 | 14.4* | 26.4* | 52.8*
COc1ccc(NC(=O)CN(C)S(=O)(=O)c2cccc3cccnc23)cc1 | -0.6 | 12.1 | -0.2 | -18.5 | 0.3 | -0.8 | x | x
COc1ccc(-c2ccc3oc(-c4ccsc4)cc(=O)c3c2)cn1 | x | x | 1.1 | x | -0.7 | -1.1 | x | x
CC(C)(C)c1ccc(C(=O)Nc2ccc(Cl)cc2)cc1 | -18.5 | -3.5 | 0.4 | 0.0 | -4.0 | 8.6* | 15.7* | 17.8*
COc1ccc(CCn2c(SCC(=O)Nc3cc(C)on3)nc3ccsc3c2=O)cc1OC | -3.4 | -2.4 | -0.4 | 48.5* | 11.9 | 35.6* | 45.7* | 55.9*
COc1ccc2[nH]c(=O)c(COC(=O)c3cccs3)cc2c1 | 4.5 | -14.3 | 0.8 | -12.0 | 3.3 | 32.7* | 16.1* | 26.5*
COc1ccc(OC)c(NC(=O)c2ccc3c(c2)OCO3)c1 | -4.5 | -7.5 | -0.2 | x | -0.2 | -0.9 | x | x
CCN(CC)CCN1C(=O)C(=O)/C(=C(/O)c2cccc(OC)c2)C1c1ccccn1 (stereo not given) | -2.4 | 15.5 | -0.1 | -7.5 | 1.8 | -0.2 | x | x
CC/C=C\C/C=C\C/C=C\C/C=C\C/C=C\CCCC(=O)OCC | x | x | x | x | -8.1 | x | x | x
CCOC(=O)CC[C@H]1CC[C@]2(CCCN(C(=O)c3ccno3)C2)O1 | x | x | x | x | 2.9 | x | x | x
O=C(c1ccco1)N1CCN(c2nc3ccsc3c(=O)s2)CC1 | 10.4 | -13.2 | -0.1 | -8.9 | 1.4 | -1.7 | x | x
COc1ccc(Cn2c(C)nc3c(c(=O)c4ccccc4n3C)c2=O)cc1 | -1.6 | -2.0 | 0.1 | -2.4 | 4.5 | -1.6 | x | x
CCOC(=O)c1sc(=NC(=O)c2ccccc2Br)n(C)c1C | 9.7 | 7.6 | 0.2 | x | 7.6 | 14.8* | 21.9* | 44.5*
O=C(Cn1c2ccccc2c(=O)c2ccccc21)Nc1ccccc1F | 1.1 | 9.1 | 0.5 | 15.8 | 1.2 | 6.2 | x | x
COc1ccc2c(c1)NC(C)(C)C=C2C | 22.7 | 10.9 | 0.5 | 1.9 | 4.2 | -3.4 | x | x
CC1=CC(=C(C#N)C#N)C=C(C)N1CCN1CCN(C(=O)Nc2cccc(Cl)c2)CC1 | -12.3 | 20.8 | -0.1 | -5.4 | 14.6 | 11.8* | 16.9* | 25.8*
O=C(Nc1ccc(Br)cn1)c1cccc(C(=O)Nc2ccc(Br)cn2)c1 | -2.9 | 9.3 | -0.1 | x | 21.8 | 12.1* | 40.6* | 55.0*
CC(C)[C@H](N)C(=O)N1CCC[C@@H]1C(=O)N1CCC2CCN(S(=O)(=O)c3ccccc3)CC21 (stereo not given in full) | x | x | x | x | 1.6 | x | x | x
O=C(CN1C(=O)S/C(=C\c2ccccc2)C1=O)NNC(=O)c1ccccc1O | -1.4 | -2.4 | 0.1 | 14.3 | 5.5 | -1.1 | x | x
CCCCNC(=S)Nc1ccc(-c2nc3ccc(C)cc3s2)cc1 | 1.2 | 14.8 | 0.4 | -9.9 | 3.7 | -1.2 | x | x
O=C(Nc1ccc(Cl)cc1Cl)c1ccc(-c2ccccc2)cc1 | 23.8 | 1.7 | 0.2 | -6.1 | 0.8 | 11.4* | 32.6* | 48.6*
CCCCC[n+]1ccn(-c2nc3ccccc3nc2[N-]S(=O)(=O)c2ccccc2)c1 | -20.1 | -5.3 | 0.0 | 11.6 | 1.7 | -1.3 | x | x
SMILES | ZTA DNA inh | EBNA-1 inh | aDG glyco up | NCF1 inh | NR1D1 modulator | PG9 Ab binder | PG9 binder conf | PGV04 counter
CCN(CC)CCCN1C(=O)C(=O)/C(=C(/O)c2ccc(Cl)cc2)C1c1ccccn1 (stereo not given) | -4.0 | -4.9 | 0.3 | x | -3.9 | 9.0* | 13.2* | 16.2*
COc1ccc(/C(O)=C2/C(=O)C(=O)N(CCCN(C)C)C2c2cccc(Cl)c2)cc1OC (stereo not given) | 1.5 | -2.6 | -0.2 | -0.1 | -2.9 | 46.9* | 16.6* | 22.4*
COc1ccc(NC(=O)CN(C)C(=O)c2cc(-c3ccccc3)nc3ccccc23)cc1 | 10.5 | -15.4 | -0.3 | x | 3.8 | 1.4 | x | x
CN(CC(=O)Nc1cccc(Cl)c1)S(=O)(=O)c1ccc2c(c1)n(C)c(=O)c(=O)n2C | -5.0 | -18.1 | 2.2 | x | 1.1 | 0.4 | x | x
COC(=O)[C@]12C[C@H](CC(=O)NCCc3ccccc3OC)C(=O)N(CCc3ccc(OC)c(OC)c3)C1=C[C@H](COCc1ccccc1)O[C@@H]2C | x | x | x | x | 6.4 | x | x | x
COC(=O)c1cn(-c2ccc3c(c2)[C@]2(CC(=O)N(C)C2c2ccccc2)C(=O)N3CC(C)C)nn1 (stereo not given in full) | x | x | x | x | -1.3 | x | x | x
CNC(=O)c1c[nH]c2ccc(S(=O)(=O)Nc3ccccc3F)cc2c1=O | -3.8 | -10.1 | 0.0 | x | -1.6 | 12.0* | 22.7* | 25.2*
NC(=O)C1CCN(c2ccc(S(=O)(=O)N3CCC(Cc4ccccc4)CC3)cn2)CC1 | -0.9 | 1.1 | 0.7 | -8.5 | 1.1 | 14.3* | 24.2* | 34.3*
Cc1cc(Cl)ccc1OC(C)c1nnc(N)s1 (stereo not given) | -12.6 | -16.0 | 0.0 | 1.4 | -0.7 | 10.5* | 6.9 | 9.0
COc1ccc2cc(Br)ccc2c1CC(=O)NC(C)C | 1.0 | -4.0 | 0.0 | 1.6 | -4.5 | 10.8* | 12.2* | 16.0*
NCC12CC3CC(C1)CC(c1ccc(Br)cc1)(C3)C2 | 5.9 | 17.6 | -0.2 | x | 2.0 | -1.7 | x | x
COc1ccc(/C(C)=N\NC(=O)c2ccco2)cc1 | x | x | x | x | -4.3 | x | x | x
COC(=O)c1sc(NC(=O)CSc2nc3cccnc3n2C)nc1C | -30.0 | -10.9 | 0.3 | x | 3.4 | 21.9* | 33.4* | 45.3*
O=C(Nc1ccc(Oc2ccccc2)cc1)C1CCCN1S(=O)(=O)c1cccc2cccnc12 (stereo not given) | x | x | x | x | 0.2 | x | x | x
CC(C)c1nc2sc3c(=O)[nH]cnc3c2c2c1CCC2 | 5.7 | 2.4 | 0.2 | -17.0 | 6.3 | 9.6* | 19.6* | 26.2*
